Data on 7 compounds can be found in PubChem BioAssay (NCATS).

The target of assay [1] is Cytochrome P450 1A2 (Homo sapiens) (UniProt P05177). Nature of the assay: p450-cyp1a2 (AID 410; calls by dose curve; note: potency is the fitted concentration of half-maximal effect;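 for activity change, negative = inhibition: -100% = full effect of reference inhibitor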). Conditions: recombinant CYP1A2, luciferin-ME demethylation, luminescence; series mostly up to 57 µM. The method in brief:
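Inhibition was calculated relative to 57 uM furafylline (full inhibition). The reaction used human CYP1A2 at 20nM with Luciferin-ME at its Km, 100uM, driven by an NADPH-regenerating system for 60 min at room temperature.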

Assay [2] is described as follows: NFAT Signaling Pathway (AID 444).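 Note: carbachol stimulus at about its EC50 of 1 µM final; % is set by controls: 0 for no effect and ±100 for the full control effect.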 Conditions: Jurkat NFAT-bla M1, carbachol, beta-lactamase ratio, 5 h; series mostly up to 17.2 µM. The text has this:
NCGC Assay Overview: The nuclear factor of activated T cells (NFAT) family of transcription factors has been found primarily in most immune system cells and some other non-immune cells. NFAT plays the immunomodulatory role, primarily in T-cell activation and differentiation. NFAT target genes are also involved in the regulation of apoptosis and differentiation in non-immune cell types. The NFAT sequence was engineered to the upstream of the ?-lactamase reporter gene and transfected into Jurkat cells with co-transfection of muscarinic receptor1 [provided by Invitrogen Corp]. When an extracellular stimulus, such as carbachol, binds to the GPCR M1 receptor, it stimulates a signaling cascade that activates NFAT response element and ?-lactamase expression by phosphorylating the NFAT binding protein. This cell based ?-lactamase reporter gene assay can accurately monitor any changes occurring along the NFAT pathway, and can be used for screening small molecule inhibitor or activator upon activation by carbachol EC50 concentration. A small molecular library were screened in a titration series resulting in AC50s (can be either IC50s or EC50s).
NCGC Assay Protocol Summary: The cells were prepared in RPMI 1640 medium containing 0.1% dialyzed FBS and 25 mM HEPES at 1.6 x 10^6cell/ml. The assay was performed in 1536-well plate format as follows: 5 ul of cell preparation 23 nl of compounds 1ul of carbachol (final concentration 1 uM) Briefly centrifuge the plates and incubate at 37 °C for 5 hours 1 ul of CCF4 dye mixture Incubate the plates at RT for 1 hour Read the plate in EnVision plate reader (Ex= 405nm, and Em1=460nm and Em2=530nm). The %Activity was determined from the ratio of 460nm/530nm. Data normalization and AC50 calculations were accomplished using GeneData software.

Assay [3] is described as follows: Stat Signaling Pathway (AID 446).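 Note: ME-180 cervical cancer cells given 40 pM IL-6 alongside compound; SIE-controlled beta-lactamase reporter measured as 460/530 nm FRET emission ratio; % is set by controls: 0 for no effect and ±100 for the full control effect.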 As to conditions: ME-180 SIE beta-lactamase reporter, IL-6 stimulated, 5 h; series mostly up to 17.2 µM. In a few lines: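 ME-180 SIE-bla cells; overnight plating; cpd + IL-6 40 pM, 5 h, 37 C; LiveBLAzer 2.5 h RT; 460/530 nm emission ratio. Normalized to 300 pM IL-6 and 125 nM JAK inhibitor controls.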
Assay [4] addresses Glucocorticoid receptor (Homo sapiens) (UniProt P04150). Nature of the assay: GR-GFP Redistribution (AID 450;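 active = compounds whose dose series gives a full or clear partial fitted curve of increased nuclear translocation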; note: potency is the fitted concentration of half-maximal effect). As to conditions: U2OS GR-GFP nuclear translocation, laser cytometry, 2 h.
For assay [5] the target is unchanged. Nature of the assay: GR-EFC Redistribution (AID 451; calls by dose curve; note: potency is the fitted concentration of half-maximal effect). As to conditions: CHO-K1 GR-EFC translocation, beta-gal luminescence, 2 h. In a few lines:
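CHO-K1 cells expressing nuclear EA and GR-ED fragments of b-gal; compounds titrated up to 46 uM final, 2 h at 37 C. GR nuclear translocation read as complemented b-gal luminescence after 1 h RT detection.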

Assay [6] concerns the target Mitogen-activated protein kinase 10 (Mus musculus) (UniProt Q61831). In words: JNK3 AlphaScreen Assay (AID 530).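 Note: kinase came from lysate of stimulated human HepG2 cells; signal reports phosphorylation of biotinylated GST-cJun 1-79 at Ser73 with 10 µM ATP; % is set by controls: 0 for no effect and ±100 for the full control effect.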 Conditions: JNK3 lysate, c-Jun phosphorylation; series mostly up to 57.1 µM. In a few lines:
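qHTS format: compounds tested as titrations against IL-1beta/TNF-alpha-activated HepG2 lysate JNK3 with biotin-GST-cJun substrate and 10 uM ATP at room temperature. Loss of anti-phospho-cJun AlphaScreen signal indicates inhibition.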

The target in assay [7] is 3',5'-cyclic-AMP phosphodiesterase 4B (Homo sapiens) (UniProt Q07343). Nature of the assay: qHTS Assay for Inhibitors of PDE-IV (AID 607; active = well fitted activation curve with a large enough effect in the main read-out, with a control signal flat, not every such curve was filed as active; note: % of control where 0% means no effect). Conditions: HEK293 ACTOne CNG channel cells, membrane potential fluorescence; series mostly up to 22.9 µM. The method in brief: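 ACTOne HEK293 cells carry a modified cAMP-gated CNG channel and express endogenous PDE4; plated 1000 cells/well, compounds up to 22.9 uM final. Membrane-potential dye fluorescence (ex 535/em 590) was read; parental cells received 10 uM forskolin + 100 uM RO 20-1724.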
3',5'-cyclic-AMP phosphodiesterase 4B (Homo sapiens), sequence (Q07343 whole entry, looked up): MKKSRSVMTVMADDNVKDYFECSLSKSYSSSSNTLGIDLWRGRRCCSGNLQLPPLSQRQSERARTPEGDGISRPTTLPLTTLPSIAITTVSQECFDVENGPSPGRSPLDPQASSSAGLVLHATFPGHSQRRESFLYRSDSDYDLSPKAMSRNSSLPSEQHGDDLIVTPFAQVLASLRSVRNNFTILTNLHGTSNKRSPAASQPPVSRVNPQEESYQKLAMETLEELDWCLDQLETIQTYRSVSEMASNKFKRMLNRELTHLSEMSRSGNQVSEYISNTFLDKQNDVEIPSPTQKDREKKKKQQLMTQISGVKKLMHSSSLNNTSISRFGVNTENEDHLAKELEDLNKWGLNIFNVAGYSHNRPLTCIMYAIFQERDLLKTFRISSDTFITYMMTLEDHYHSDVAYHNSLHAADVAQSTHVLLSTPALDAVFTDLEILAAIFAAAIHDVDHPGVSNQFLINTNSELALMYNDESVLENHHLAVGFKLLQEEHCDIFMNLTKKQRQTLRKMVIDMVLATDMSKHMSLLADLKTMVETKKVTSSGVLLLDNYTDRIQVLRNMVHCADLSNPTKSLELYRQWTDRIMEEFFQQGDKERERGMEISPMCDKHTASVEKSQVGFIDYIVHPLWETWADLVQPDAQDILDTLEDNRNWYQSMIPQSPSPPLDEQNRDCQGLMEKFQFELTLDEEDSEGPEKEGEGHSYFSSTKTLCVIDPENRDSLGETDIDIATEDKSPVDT
(In general: qHTS replaces the single test concentration by a dilution series.)

In assay [8] the target is Guanine nucleotide-binding protein G(i) subunit alpha-1 (Homo sapiens) (UniProt P63096). Nature of the assay: qHTS Assay for Inhibitors of RGS12 GoLoco Motif Activity (Green Fluorophore) (AID 879; active = well fitted curve in the direction sought with a large enough effect;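 note: 0% = labeled peptide with Gαi1 and full inhibition = labeled peptide alone without protein; negative values mean loss of peptide binding seen as reduced polarization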). As to conditions: Galphai1/FITC-RGS12 GoLoco peptide, fluorescence polarization; series mostly up to 57.1 µM. The text has this: Assay Overview: NIH Molecular Libraries Screening Centers Network [MLSCN] NIH Chemical Genomics Center [NCGC] MLSCN Grant: NS053754-01 Assay Provider: Siderovski, David P, University of North Carolina at Chapel Hill G-protein-coupled receptors (GPCRs) are major targets for drug discovery. The regulator of G-protein signaling (RGS)-protein family has important roles in GPCR signal transduction. RGS proteins contain a conserved RGS-box, which is often accompanied by other signaling regulatory elements. RGS proteins accelerate the deactivation of G proteins to reduce GPCR signaling; however, some also have an effector function and transmit signals. […] Inhibitors of the binding are detected by a decrease in the fluorescence polarization (FP) of the fluorophore. […]
Guanine nucleotide-binding protein G(i) subunit alpha-1 (Homo sapiens), sequence (P63096 whole entry, looked up): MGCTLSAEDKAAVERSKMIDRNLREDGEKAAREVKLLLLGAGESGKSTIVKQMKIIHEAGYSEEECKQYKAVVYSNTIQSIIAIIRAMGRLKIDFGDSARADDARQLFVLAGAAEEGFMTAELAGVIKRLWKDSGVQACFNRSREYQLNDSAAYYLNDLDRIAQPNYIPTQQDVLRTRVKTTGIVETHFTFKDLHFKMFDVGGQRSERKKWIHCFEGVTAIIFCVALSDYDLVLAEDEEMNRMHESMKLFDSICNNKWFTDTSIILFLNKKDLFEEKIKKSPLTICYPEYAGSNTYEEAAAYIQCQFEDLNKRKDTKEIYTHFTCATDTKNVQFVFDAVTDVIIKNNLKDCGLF
Assay Protocol: Reagents/Controls: Assay Buffer: 10 mM Tris-HCl, 150 mM NaCl, 0.1 mM GDP (prepared fresh), and 0.05% NP40 at pH 7.5. […] The plates were incubated for 10 min at room temperature, and then read on ViewLux (Perkin-Elmer) High-throughput CCD imager using FITC polarization filter sets for the fluorescein-labeled decapeptide probe.During dispense, reagent bottles were kept submerged into 4 deg C water bath and all liquid lines were covered with aluminum foil to minimize probe and protein degradation. […]

Assay [9] in a line: AP1 Signaling Pathway (AID 357).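 Note: ME-180 reporter cells stimulated with EGF at its EC50 level; % is set by controls: 0 for no effect and ±100 for the full control effect.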 As to conditions: ME-180 (cervical carcinoma) AP-1-bla reporter, EGF-induced, beta-lactamase ratio, 5 h; series mostly up to 17.2 µM. The text has this:
NCGC Assay Overview: Activator protein-1 (AP-1), a transcription factor, plays an important role in tumor genesis by regulating genes involved in cell proliferation, differentiation, apoptosis, and angiogenesis. AP-1 activity is induced by a complex network of signaling pathways that involves extracellular signals, such as growth factors. The AP-1 protein complex formed from c-Fos and c-Jun binding to the AP-1 response element results in transcriptional activation of genes containing such elements within their promoter. Low molecular weight molecules have been discovered and developed to modulate various components of these signaling pathways, for example, MAP kinase inhibitors. However, many points of pathway modulation remain untested due to the lack of chemical probes making this signaling locus of general interest. Using a beta-lactamase reporter-gene under control of the AP-1 response element, a cell-based assay [CellSensor(TM) AP-1-bla ME-180 developed by Invitrogen Corp.] was used to measure EGF-induced signaling. Library compounds were measured for their ability to modulate positively or negatively the action of EC50 EGF on reporter gene activity. Compounds were screened in a titration series in 1536-well format. Positive and negative modulators were identified based on the AC50 values derived from the screening data.
NCGC Assay Protocol Summary: 2500 cells/5uL in Opti-MEM medium containing 0.5% dialyzed FBS, 0.1 mM NEAA, 1 mM sodium pyruvate and 10 mM HEPES was dispensed into 1536-well plates and cells were cultured at 37 degrees Celsius overnight. […] After centrifugation at 1000 rpm for 2 seconds the plates were incubated at 37 degrees Celsius for 5 hours. 1 uL of CCF4-dye mixture was added to each well. After incubated at room temperature for 2.5 hours the plates were measured on an EnVision plate reader at Excitation 405nm, Emission1=460nm and Emission 2=530nm. The %Activity was determined from the ratio of 460nm/530nm.

In assay [10] the target is Lysosomal acid glucosylceramidase (Homo sapiens) (UniProt P04062). Nature of the assay: Glucocerebrosidase-p2 (AID 348; in the data active = potency below about 10 µM; note: potency is the fitted concentration of half-maximal effect). As to conditions: purified GBA, blue fluorogenic substrate, 40 min. In a few lines: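 Compounds titrated from 0.6 nM upwards against 0.2 nM enzyme in pH 5.9 citric acid/KH2PO4, taurocholate, tween-20; blue fluorogenic substrate 80 uM, 40 min room temperature, stopped and read Ex 365/Em 440 for AC50.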
Lysosomal acid glucosylceramidase (Homo sapiens), sequence (P04062 whole entry, looked up): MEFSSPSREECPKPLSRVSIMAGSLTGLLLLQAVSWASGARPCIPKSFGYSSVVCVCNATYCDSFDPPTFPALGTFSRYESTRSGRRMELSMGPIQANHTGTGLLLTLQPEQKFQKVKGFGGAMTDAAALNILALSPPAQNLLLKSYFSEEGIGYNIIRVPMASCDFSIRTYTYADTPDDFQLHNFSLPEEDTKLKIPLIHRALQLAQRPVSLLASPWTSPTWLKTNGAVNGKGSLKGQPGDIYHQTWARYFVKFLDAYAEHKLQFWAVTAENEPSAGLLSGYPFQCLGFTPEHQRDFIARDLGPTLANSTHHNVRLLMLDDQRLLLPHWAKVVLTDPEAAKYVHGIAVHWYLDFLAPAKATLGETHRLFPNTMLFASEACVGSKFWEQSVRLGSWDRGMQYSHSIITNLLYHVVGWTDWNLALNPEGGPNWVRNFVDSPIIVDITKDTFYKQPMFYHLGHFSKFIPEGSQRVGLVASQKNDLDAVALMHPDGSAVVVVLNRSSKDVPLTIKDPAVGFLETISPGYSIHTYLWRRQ

Results filed as inconclusive are left out. Active and inactive are the calls of the source. Unless noted, calls come from the whole dose curve; as a rule, active = well fitted curve in either direction with a large enough effect (not every such curve was filed as active); inconclusive = small, poorly fitted or top-dose-only effect, or another doubt; inactive = flat fitted curve, though single readings scatter.

Cytochrome P450 1A2 (Homo sapiens), sequence (P05177 whole entry, looked up): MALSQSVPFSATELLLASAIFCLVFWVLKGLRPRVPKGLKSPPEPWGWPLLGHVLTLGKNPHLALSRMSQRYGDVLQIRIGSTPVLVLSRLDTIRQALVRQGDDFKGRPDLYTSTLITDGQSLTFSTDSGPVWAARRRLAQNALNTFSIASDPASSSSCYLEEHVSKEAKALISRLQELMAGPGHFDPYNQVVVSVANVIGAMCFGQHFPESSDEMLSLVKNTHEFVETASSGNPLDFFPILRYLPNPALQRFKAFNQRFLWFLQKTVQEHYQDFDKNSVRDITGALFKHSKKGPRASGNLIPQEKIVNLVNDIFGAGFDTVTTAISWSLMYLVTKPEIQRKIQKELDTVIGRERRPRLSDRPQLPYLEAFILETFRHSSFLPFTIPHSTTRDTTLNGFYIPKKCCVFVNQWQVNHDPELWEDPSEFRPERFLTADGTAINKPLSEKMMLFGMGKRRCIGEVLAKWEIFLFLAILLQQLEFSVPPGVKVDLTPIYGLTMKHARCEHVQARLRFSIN
Glucocorticoid receptor (Homo sapiens), sequence (P04150 whole entry, looked up): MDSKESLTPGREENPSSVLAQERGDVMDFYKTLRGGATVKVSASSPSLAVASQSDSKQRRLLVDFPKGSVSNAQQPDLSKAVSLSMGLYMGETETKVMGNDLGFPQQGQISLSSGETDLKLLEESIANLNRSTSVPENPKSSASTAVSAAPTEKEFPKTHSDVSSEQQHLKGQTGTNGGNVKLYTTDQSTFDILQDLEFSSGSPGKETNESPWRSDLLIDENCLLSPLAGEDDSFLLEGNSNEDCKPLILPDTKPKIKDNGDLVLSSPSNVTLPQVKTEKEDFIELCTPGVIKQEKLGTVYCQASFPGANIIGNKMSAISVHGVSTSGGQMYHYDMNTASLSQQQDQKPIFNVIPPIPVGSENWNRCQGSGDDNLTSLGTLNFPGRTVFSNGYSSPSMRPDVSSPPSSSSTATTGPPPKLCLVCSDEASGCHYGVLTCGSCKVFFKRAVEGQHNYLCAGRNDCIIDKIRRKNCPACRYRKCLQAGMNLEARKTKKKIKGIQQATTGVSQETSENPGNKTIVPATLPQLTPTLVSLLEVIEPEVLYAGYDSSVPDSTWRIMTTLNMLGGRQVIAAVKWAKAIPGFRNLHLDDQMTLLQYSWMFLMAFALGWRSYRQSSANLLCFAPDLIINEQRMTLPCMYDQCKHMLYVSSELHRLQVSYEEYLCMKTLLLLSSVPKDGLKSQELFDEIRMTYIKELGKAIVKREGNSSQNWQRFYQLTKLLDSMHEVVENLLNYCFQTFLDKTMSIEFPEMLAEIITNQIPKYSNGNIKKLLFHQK

On to `O=c1c2ccccc2nc2n1CCc1c-2[nH]c2ccccc12`, for which the figures for the Potency in assay [1], in assay [4] and in assay [5] were 0.316 µM (active), > 46 µM (inactive) and > 46 µM (inactive), respectively. The result in [2], in [3], in assay [6], in assay [7] and in assay [8] was inactive.
Take `Nc1ccc(S(=O)(=O)Nc2ncccn2)cc1`: the outcome in assay [9], in assay [2], in assay [3], in [6] and in assay [7] was inactive. Besides, in assay [1], the Potency entry is “inactive”.
Regarding `C[C@H]1C[C@@H]2[C@@H]([C@@H](O)C[C@@]3(C)[C@H]2CC[C@]3(O)C(=O)CO)[C@@]2(C)C=CC(=O)C=C12`, the result in [9], in assay [2], in assay [3], in [6] and in [7] was inactive.
Regarding `O=C(O)[C@H](Cc1c[nH]c2ccccc12)N1C(=O)c2ccccc2C1=O`, the Potency in assay [10] is > 11.4 µM (inactive); in assay [4], > 46 µM (inactive); in assay [5], > 9.22 µM (inactive). The result in assay [9], in assay [2], in [3] and in [7] was inactive. In addition, the results for the activity change, negative = inhibition in assay [1] and in assay [6] were -8.3% [at 2.29 µM] (inactive) and -0.545% [at 11.4 µM] (inactive), respectively.
Take `CN(C)CCCN=c1c2ccccc2n(C)c2[nH]c(=O)n(C)c(=O)c12`: the Potency in [10] was > 11.4 µM (inactive); in [1] it was 5.01 µM (active); in [4] it was > 46 µM (inactive); in assay [5], > 9.22 µM (inactive). Besides, the result in [9] and in assay [7] was inactive. The activity change, negative = inhibition in assay [6] is 0.481% [at 11.4 µM] (inactive).
Regarding `COC(=O)C[C@](O)(CCCC(C)(C)O)C(=O)O[C@@H]1C(OC)=C[C@]23CCCN2CCc2cc4c(cc2[C@H]13)OCO4`, the Potency result in assay [1] is “inactive”. Besides, the Potency in assay [4] and in assay [5] was > 46 µM (inactive) throughout. Moreover, the compound was called inactive in assay [6] and in [7].
Take `CC(C)c1ccc(Cn2ccc3c4c(N)nc(NC5CC5)nc4ccc32)cc1`: the figures for the Potency in assay [1], in assay [4] and in assay [5] were 1.58 µM (active), > 46 µM (inactive) and > 46 µM (inactive), respectively. In addition, the call in [6] was inactive.
